Bioassay records deposited in PubChem BioAssay by Broad Institute.
Yp Topo-I inh: Y. pestis Topo-I inhibition via cleavage products; Y. pestis Topo-I cleavage product accumulation, plate reader; activity, % at 10 µM; 360,000 compounds, 0.064% hits; AID 504884; in the data active = activity above about 50%, passing the limit was not always enough; inconclusive = no clear call, values can overlap the other calls
FadD28 FP inh: blocks FadD28 binding to the bisubstrate probe | fluorescence polarization | inhibition, % at 12.5 µM | 360,000 compounds, 0.22% hits; in the data active = inhibition above about 8.5%, passing the limit was not always enough; inconclusive = no clear call, values can overlap the other calls
Mtb BioA inh: BioA (M. tuberculosis) enzyme inhibition. 360,000 compounds, 0.096% hits. purified M. tuberculosis BioA enzyme, plate reader. inhibition, % at 9.99 µM; in the data active = inhibition above about 40%; inconclusive = no clear call, values can overlap the other calls
PrP 5UTR inh: suppresses PrP 5' UTR mRNA reporter expression. 340,000 compounds, 0.35% hits. inhibition, % (no concentration beside the values). AID 488862. cell-based PrP 5' UTR mRNA reporter, plate reader; in the data active = inhibition above about 52%; also: 0 = median of the neutral control wells
PfHsp40 yeast: restores yeast growth despite PfHsp40 toxicity | 340,000 compounds, 0.68% hits | growth rescue, % at 12.5 µM | S. cerevisiae expressing PfHsp40, growth rescue, ATP luminescence | AID 504582; in the data active = growth rescue above about 28%, passing the limit was not always enough; inconclusive = no clear call, values can overlap the other calls;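 also: yeast W303a lacking pdr1 and pdr3 grown in galactose medium; growth measured after three days at 30 °C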
PrP UTR cherry: prion 5' UTR mRNA inhibition, cherry-pick retest | cell-based prion protein 5' UTR reporter, plate reader | inhibition, % at 2.5 µM | shares compounds with PrP 5UTR inh | AID 504592 | 1,100 compounds, 48% hits; in the data active = inhibition above about 54%; inconclusive = no clear call, values can overlap the other calls
Starred values were filed as active, the others as inactive; u = inconclusive; x = not tested or not shown. Hits are enriched below; roughly 1.1% of the tested compounds scored in any of these assays.

SMILES | Yp Topo-I inh | FadD28 FP inh | Mtb BioA inh | PrP 5UTR inh | PfHsp40 yeast | PrP UTR cherry
Cc1cc(C(=O)Nc2cccc3c2O[C@@H](CN(C)S(=O)(=O)c2ccc(F)cc2)[C@@H](C)CN([C@@H](C)CO)C3=O)n(C)n1 | x | x | 1 | x | x | x
O=[N+]([O-])c1ccccc1-c1cc(-c2cc(Cl)ccc2O)n[nH]1 | -21 | -28 | 1 | -46 | 145* | x
C[C@@H]1CN([C@H](C)CO)C(=O)c2cc(NS(=O)(=O)c3ccccc3)ccc2O[C@@H](C)CCCCO[C@@H]1CN(C)CC1CCCCC1 | x | x | -1 | x | x | x
CC(C)NC(=O)N(C)C[C@H]1Oc2c(NC(=O)Nc3cccc4ccccc34)cccc2C(=O)N([C@@H](C)CO)C[C@@H]1C | x | x | 2 | x | x | x
Cn1c(=O)c2c(nc(CN3CCN(c4ccccc4F)CC3)n2CCCc2ccccc2)n(C)c1=O | -3 | -1 | 3 | 83* | -1 | -3
C[C@@H]1CN([C@H](C)CO)S(=O)(=O)c2ccc(Br)cc2O[C@H]1CN(C)C(=O)CC1CC1 | x | x | 4 | x | x | x
Cc1ccc(/C=N/c2sc3c(c2C#N)CCCCC3)o1 | -12 | -2 | 1 | -54 | 3 | x
CO[C@@H]1CN(C)C(=O)c2cc(NC(=O)C3CCC3)ccc2OC[C@H](C)N(Cc2ccc(F)cc2)C[C@@H]1C | x | x | 6 | x | x | x
CCOc1ccc(C(=O)c2cc([N+](=O)[O-])ccc2N2CCOCC2)cc1 | 5 | -2 | x | 58* | 1 | 72*
COc1ccc(OC)c(-c2nnc3n2N=C(c2ccc(OC)c(OC)c2)CS3)c1 | 15 | -2 | 7 | 56* | -1 | 83*
ON=C1c2ccccc2-c2ccccc21 | -7 | -1 | 0 | 4 | 8 | x
CC(C)(C)[C@H]1COC(=O)CCCC/C=C\C[C@H](CC(=O)NCCO)C(=O)N1 | 2 | -2 | 1 | 58* | 0 | u
COCC(=O)N(C)C[C@@H]1Oc2ncc(C#Cc3ccccc3)cc2C(=O)N([C@H](C)CO)C[C@@H]1C | x | x | 2 | x | x | x
COc1ccc(OC)c(-c2nnc3n2N=C(c2ccc(OC)c(OC4CCCC4)c2)CS3)c1 | -2 | -2 | -1 | 65* | 2 | 86*
CCOC(=O)c1c(C)[nH]c(C2=NNC(=NC3CC3)SC2)c1C | 10 | 2 | x | 71* | 0 | 54*
C[C@H]1CN([C@@H](C)CO)S(=O)(=O)c2ccc(-c3ccncc3)cc2O[C@H]1CN(C)C(=O)c1ccc2c(c1)OCO2 | x | x | 5 | x | x | x
C(=N\N(Cc1ccccc1)c1ccccc1)/c1cccnc1 | 15 | -4 | x | -25 | 4 | x
CCc1ccccc1NC(=O)CSc1nc2ccccc2nc1N1CCOCC1 | -4 | -1 | -2 | 58* | 1 | -8
CCOc1cc(/C=N/Nc2cccc(C(=O)O)c2)ccc1OC(=O)c1ccccc1 | 5 | 0 | x | 71* | 1 | u
C/C=C/c1ccc([C@@H]2[C@H](C#N)N(C(=O)NC3CCCC3)[C@H]2CO)cc1 | x | x | 1 | x | x | x
COc1cc(OC)c2c(-c3cccc(-c4ccc(C(C)=O)cc4)c3)cc(=O)oc2c1 | 1 | 0 | -2 | 64* | -1 | 93*
O=C(Nc1ccc(-c2nc3cccnc3s2)cc1)C1CCCO1 (configuration not stated) | 9 | -4 | -2 | 62* | 0 | 65*
OCC1OC(n2ccc3c(NO)ncnc32)C(O)C1O (configuration not stated) | -2 | -2 | x | 89* | 0 | 85*
CC[C@@H](C(=O)[C@@H](C)[C@@H](O)[C@H](C)CCc1ccc(C)c(O)c1C(=O)O)[C@H]1O[C@](CC)([C@H]2CC[C@](O)(CC)[C@H](C)O2)C[C@@H]1C | 10 | -1 | 3 | -25 | 184* | x
CCCCCCC[C@@H](C/C=C/CCC(=O)O)OC | 6 | -3 | 2 | -20 | 0 | x
SMILES | Yp Topo-I inh | FadD28 FP inh | Mtb BioA inh | PrP 5UTR inh | PfHsp40 yeast | PrP UTR cherry
COCC(=O)Nc1ccc2c(c1)C(=O)N(C)C[C@@H](OC)[C@H](C)CN(Cc1ccccc1OC)[C@H](C)CO2 | x | x | 0 | x | x | x
CO[C@H]1CN(C)C(=O)c2cc(NC(=O)c3cnccn3)ccc2OC[C@@H](C)N(C(C)=O)C[C@H]1C | x | x | 3 | x | x | x
COc1ccc(CC(=O)Oc2ccccc2C)cc1 | 6 | -1 | 1 | 58* | 0 | -12
CN1CCN(C(=O)c2cc(COc3ccc(F)cc3Cl)on2)CC1c1ccccc1 (configuration not stated) | 15 | -1 | 1 | -14 | 139* | x
O=C(Nc1ccc(-c2nc3ccccc3s2)cc1)C1=COCCO1 | -9 | 1 | -1 | 73* | -1 | 66*
COC(=O)COc1ccccc1C(N)=O | 4 | -1 | 0 | -12 | -2 | x
COc1ccccc1OCc1cc(C(=O)N2CCN(C)C(c3ccccc3)C2)no1 (configuration not stated) | 25 | -2 | 2 | -65 | -1 | x
Oc1ccc(C=NC2CCCCC2)c(O)c1 | 3 | -4 | x | -32 | 35* | x
N#Cc1cccc(-c2ccc([C@H]3[C@H]4CN(C(=O)Cc5ccncc5)CCCCN4[C@H]3CO)cc2)c1 | x | x | -4 | x | x | x
O=C(NCCc1ccccc1F)c1ccc2c(c1)OCCO2 | 12 | -3 | -1 | 89* | -1 | 93*
COc1ccc(OC)c(N/C(C)=C/C(=O)c2ccccc2)c1 | 13 | 0 | x | -94 | -1 | x
CC1CCN(C(=O)/C(=C\c2cccs2)NC(=O)c2ccccc2)CC1 | 8 | 0 | x | 59* | -1 | -10
c1ccc2c(c1)ncn2CCOCCOCCn1cnc2ccccc21 | 0 | 1 | -1 | -17 | 3 | x
Cc1sc(-n2c(C)cc(/C=N/n3cnnc3)c2C)c(C#N)c1C | 9 | -1 | 1 | 5 | -2 | x
O=C(CSc1ncn[nH]1)Nc1ncc(C(F)(F)F)cc1Cl | 8 | -1 | x | 75* | -1 | -11
CCOC(=O)C1=CN(Cc2ccco2)S(=O)(=O)N(C)C1c1ccc2ccccc2c1 (configuration not stated) | 6 | -1 | -1 | 55* | -1 | -7
COc1ccc(Cl)cc1NC(=O)CCn1cnc2ccccc2c1=O | 3 | -3 | 1 | 70* | -2 | -10
O=C(OCC(=O)C12CC3CC(CC(C3)C1)C2)c1ccc(CO)cc1 | 18 | -2 | 0 | -26 | 1 | x
CCNC(=S)NNC(=O)c1cc(-c2ccc(OCC)cc2)nc2ccccc12 | -1 | -3 | x | 58* | -1 | 27
C[C@H]1CCCCO[C@H](CN(C)Cc2ccncc2)[C@@H](C)CN([C@@H](C)CO)C(=O)c2cc(NC(=O)C3CCCCC3)ccc2O1 | x | x | 1 | x | x | x
COc1ccccc1OCCCOc1ccc(/C=C2\SC(=O)NC2=O)cc1OC | 10 | 1 | 2 | -15 | 1 | x
